{
  "source": "PubChem BioAssay AID1224864",
  "about": "(Chung Lab, Department of Pediatrics, Emory University, 2016)",
  "note": "In all, about 2,000 compounds went through this assay and about 20 (1%) were called active. No rule for the calls is given here. What follows is part of a selection rich in actives, with near analogues and random picks from the rest.",
  "data": [
    {"molecular_target": "Cystic fibrosis transmembrane conductance regulator (Homo sapiens) (UniProt P13569)", "sequence (P13569 whole entry, looked up, stated change not applied)": "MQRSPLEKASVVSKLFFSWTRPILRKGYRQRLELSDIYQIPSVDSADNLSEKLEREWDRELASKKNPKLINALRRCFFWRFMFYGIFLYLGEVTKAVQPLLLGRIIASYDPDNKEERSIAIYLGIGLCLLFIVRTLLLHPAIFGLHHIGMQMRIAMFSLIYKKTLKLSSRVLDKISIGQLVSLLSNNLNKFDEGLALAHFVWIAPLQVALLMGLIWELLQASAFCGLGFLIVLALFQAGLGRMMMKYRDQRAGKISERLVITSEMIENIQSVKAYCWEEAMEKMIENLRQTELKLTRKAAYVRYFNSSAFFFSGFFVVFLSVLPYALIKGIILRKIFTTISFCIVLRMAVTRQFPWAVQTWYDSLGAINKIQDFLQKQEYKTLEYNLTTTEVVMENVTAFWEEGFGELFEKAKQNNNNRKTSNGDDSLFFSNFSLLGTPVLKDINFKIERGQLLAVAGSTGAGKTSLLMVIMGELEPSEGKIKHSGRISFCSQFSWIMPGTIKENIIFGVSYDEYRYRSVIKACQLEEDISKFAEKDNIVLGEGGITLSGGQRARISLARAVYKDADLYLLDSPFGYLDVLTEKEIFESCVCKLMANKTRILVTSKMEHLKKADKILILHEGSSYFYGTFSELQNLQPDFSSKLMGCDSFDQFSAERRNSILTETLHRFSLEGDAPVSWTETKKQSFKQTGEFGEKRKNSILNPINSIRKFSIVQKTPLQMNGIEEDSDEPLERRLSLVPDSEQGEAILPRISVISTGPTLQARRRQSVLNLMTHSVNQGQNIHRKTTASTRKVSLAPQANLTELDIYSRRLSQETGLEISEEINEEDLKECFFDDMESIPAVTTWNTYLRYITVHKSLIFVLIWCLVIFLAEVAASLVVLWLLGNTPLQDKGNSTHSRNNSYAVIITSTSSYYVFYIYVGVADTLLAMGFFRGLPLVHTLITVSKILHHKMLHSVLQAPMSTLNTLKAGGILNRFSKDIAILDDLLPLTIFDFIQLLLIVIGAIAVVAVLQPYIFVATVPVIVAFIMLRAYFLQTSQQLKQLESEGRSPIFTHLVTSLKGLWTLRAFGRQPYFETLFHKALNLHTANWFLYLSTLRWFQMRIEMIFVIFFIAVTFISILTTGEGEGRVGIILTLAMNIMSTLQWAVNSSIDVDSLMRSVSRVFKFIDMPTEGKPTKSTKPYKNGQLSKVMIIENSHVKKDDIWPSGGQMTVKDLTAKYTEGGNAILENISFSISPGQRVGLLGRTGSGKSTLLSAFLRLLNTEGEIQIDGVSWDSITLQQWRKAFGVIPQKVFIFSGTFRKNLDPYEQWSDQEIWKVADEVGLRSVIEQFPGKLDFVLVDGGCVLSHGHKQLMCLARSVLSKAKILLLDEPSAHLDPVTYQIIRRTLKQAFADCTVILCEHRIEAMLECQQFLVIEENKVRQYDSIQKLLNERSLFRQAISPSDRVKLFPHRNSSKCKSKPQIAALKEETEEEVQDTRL", "assay": "correctors of F508del-CFTR surface localization, primary screen, imaging, HeLa, high-content microscopy, immunofluorescence (AID 1224864);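 also: HeLa cells stably expressing F508del-CFTR stained with 3G11 antibody against NBD1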;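 as to plasma membrane CFTR intensity: mean immunofluorescence in a thin cell-margin band taken as plasma membrane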", "details": "PM immunofluorescence imaging, 24 h, at 10 µM, stronger effect = higher value, relative to vehicle wells set at 100; total CFTR intensity: measured here: total cellular F508del-CFTR signal", "units": {"total CFTR intensity": "%"}, "values": [
      {"smiles": "C[C@]12CC[C@@H]3c4ccc(O)cc4CC[C@H]3[C@@H]1CC[C@@H]2OC(=O)CCC(=O)O", "plasma membrane CFTR intensity": "78% (inactive)", "total CFTR intensity": 84},
      {"smiles": "O=C(CN1C(=O)c2ccccc2C1=O)Nc1cccc([N+](=O)[O-])c1", "plasma membrane CFTR intensity": "90% (inactive)", "total CFTR intensity": 91},
      {"smiles": "CC1(C)O[C@@H]2C[C@H]3[C@@H]4CCC5=CC(=O)C=C[C@]5(C)[C@@]4(F)[C@@H](O)C[C@]3(C)[C@]2(C(=O)CO)O1", "plasma membrane CFTR intensity": "109% (inactive)", "total CFTR intensity": 114},
      {"smiles": "CCCC1O[C@@H]2C[C@H]3[C@@H]4CCC5=CC(=O)C=C[C@]5(C)[C@H]4[C@@H](O)C[C@]3(C)[C@]2(C(=O)CO)O1", "note": "(some centres undefined)", "plasma membrane CFTR intensity": "123% (active)", "total CFTR intensity": 137},
      {"smiles": "C/C(CCc1oc2ccc(Cl)cc2c1-c1ccc(C)o1)=N\\O", "plasma membrane CFTR intensity": "91% (inactive)", "total CFTR intensity": 97},
      {"smiles": "CCOC(=O)c1oc2cc(OCC(N)=O)ccc2c(=O)c1-c1ccc(OC)c(OC)c1", "plasma membrane CFTR intensity": "82% (inactive)", "total CFTR intensity": 82},
      {"smiles": "O=c1c2[nH]c3ccccc3c2ncn1CCC1=CCCCC1", "plasma membrane CFTR intensity": "87% (inactive)", "total CFTR intensity": 88},
      {"smiles": "CCOC(=O)C1C(=O)OC2(CCOC(C)(C)C2)C1C(=O)OCC", "note": "(centres undefined)", "plasma membrane CFTR intensity": "90% (inactive)", "total CFTR intensity": 87},
      {"smiles": "CC(=O)N=c1sc(S(N)(=O)=O)nn1C", "plasma membrane CFTR intensity": "125% (active)", "total CFTR intensity": 144},
      {"smiles": "Cc1ncoc1C(=O)N1CCCC(C(=O)c2ccc(-c3ccccc3)c(F)c2)C1", "note": "(centres undefined)", "plasma membrane CFTR intensity": "82% (inactive)", "total CFTR intensity": 75},
      {"smiles": "O=C(Nc1cccc(-c2nc3ncccc3o2)c1)c1ccccc1", "plasma membrane CFTR intensity": "68% (inactive)", "total CFTR intensity": 72},
      {"smiles": "CCOC(=O)C(=O)Nc1ccc(Oc2ccccc2)cc1", "plasma membrane CFTR intensity": "85% (inactive)", "total CFTR intensity": 84},
      {"smiles": "COc1cc(C(=O)OCCCN(C)C)cc(OC)c1OC", "plasma membrane CFTR intensity": "89% (inactive)", "total CFTR intensity": 84},
      {"smiles": "O[C@@H](CNC[C@H](O)c1ccccc1)c1ccccc1", "plasma membrane CFTR intensity": "90% (inactive)", "total CFTR intensity": 84},
      {"smiles": "O=C1C(=O)c2ccccc2C(O)=C1c1ccccc1F", "plasma membrane CFTR intensity": "70% (inactive)", "total CFTR intensity": 75},
      {"smiles": "CC1=CC(C)(C)N2C(=O)C3(NCCc4c3[nH]c3ccccc43)c3cc(C)cc1c32", "note": "(centres undefined)", "plasma membrane CFTR intensity": "108% (active)", "total CFTR intensity": 129},
      {"smiles": "CCc1cc(=O)oc2cc(C)c(CN3CCCC(C)C3)c(O)c12", "note": "(centres undefined)", "plasma membrane CFTR intensity": "88% (inactive)", "total CFTR intensity": 88}
    ]}
  ]
}
